Consider 40 compounds from PubChem BioAssay (EPA / NIEHS).

The source made the active and inactive calls. The calls were made as follows: active = hit-call score of the fitted dose curve at least 0.9, where 1 is the maximum; inactive = score below 0.9.

A short description of this assay: ATG_E_Box_CIS: Attagene CIS-FACTORIAL HepG2 Assay for human Enhancer Box (E-box) (AID 2282936). The conditions noted are these: HepG2 E-box cis-reporter transcription, actives raise or lower the signal. The method, then: ATG_CIS is a cell-based, multiplexed-readout assay that uses HepG2, a human liver cell line, with measurements taken at 24 hours after chemical dosing in a 24-well plate.ATG_E_Box_CIS is one of 52 assay component(s) measured or calculated from the ATG_CIS assay. It is designed to make measurements of mRNA induction, a form of inducible reporter, as detected with fluorescence intensity signals by Reverse transcription polymerase chain reaction (RT-PCR) and Capillary electrophoresis technology.Data from the assay component ATG_E_Box_CIS was analyzed into 1 assay endpoint. This assay endpoint, ATG_E_Box_CIS, was analyzed with bidirectional fitting relative to DMSO as the negative control and baseline of activity. Using a type of inducible reporter, measures of mRNA for gain or loss-of-signal activity can be used to understand the reporter gene at the transcription factor-level as they relate to the gene USF1. Furthermore, this assay endpoint can be referred to as a primary readout, because this assay has produced multiple assay endpoints where this one serves a reporter gene function. To generalize the intended target to other relatable targets, this assay endpoint is annotated to the dna binding intended target family, where the subfamily is basic helix-loop-helix protein.
Human liver HepG2 cells are transiently transfected with multiple reporter transcription units (MRTUs) in 6-well plates using FuGene 6 reagent (Roche; 3 ml FuGene/1 mg DNA). The MRTU constructs are regulated by a cis-regulating element (promoter). […] A major difference between the CIS and TRANS system is that in CIS activities of endogenous TFs are measured, whereas the TRANS assay evaluates changes in activities of exogenous, chimeric NR-Gal4 proteins. […] At the end of 24 hour incubation, total RNA was isolated using TriZol reagent (Invitrogen). The isolated RNA is then reverse-transcribed using oligo(dT) primer and Mo-MLV reverse transcriptase (Invitrogen) with DNAse I (Ambion) treatment for 30 min. The one-tenth of the produced cDNA was amplified by PCR using Taq DNA polymerase (Invitrogen) and two reporter sequence-specific primers. The PCR products were fluorescently labeled by primer extension with 6-arboxyfluorescein (6-FAM) 5'-labeled reporter sequence-specific primer (2 min at 95 C, 20 s at 68 C and 10 min at 72 C) and these products were digested with 5U of HpaI (New England Biolabs) for 2h at 37 C. The fragments were purified using Qiaquick PCR columns (Qiagen), analyzed on an ABI 3130xL genetic analyzer (Applied Biosystems) with peak positions identified by using a set of X-rhodamine (ROX)-labeled MapMarker1000 molecular weight standards (BioVentures). The raw capillary electrophoresis data was processed using Attagraph software (Attagene).
Turning to `O=C(O)c1cc(C(=O)O)cc([N+](=O)[O-])c1`, the outcome was inactive.
For the compound `CCCCCCCCCCCCCCCC(=O)OC/C=C(C)/C=C/C=C(C)/C=C/C1=C(C)CCCC1(C)C`, the outcome was inactive.
Still for that read-out and setting: with `CCOC(=O)[C@@H](C)Oc1ccc(Oc2nc3ccc(Cl)cc3o2)cc1` the entry was “inactive”.
As to `C1CCCCC1`, the outcome was inactive.
As to `CC=Cc1ccc(OCC)c(O)c1`, the outcome was inactive.
Same read-out and setting: with `C[N+](C)(C)CCCCCC[N+](C)(C)C` the entry was “inactive”; with `CC(=O)OCCCc1ccccc1`, “inactive”; with `CCCSc1ccc2nc(NC(=O)OC)[nH]c2c1`, “inactive”.
Still for that read-out and setting: with `CC(Oc1cc(Cl)ccc1Cl)C(=O)O` (stereo not given) the entry was “inactive”.
For `CCCCCCCCCCCC(=O)OC[C@@H](O)[C@H]1OC[C@H](O)[C@H]1O`, the result was inactive.
Take `CC(C)NCC(O)COc1ccc(CC(N)=O)cc1` (stereo not given): the result was inactive.
Same read-out and setting: with `CCCCC(CC)C(=O)OC(C)C` (stereo not given) the entry was “inactive”; with `CS(C)=O`, “inactive”; with `c1ccc2[nH]cnc2c1`, “inactive”.
Consider `CCCCC1CCC(O)CC1` (stereo not given), for which the outcome was inactive.
As to `CCCC(=O)C(CC)Sc1ccoc1C` (stereo not given), the outcome was inactive.
On the same count and under the same terms, with `O=C(O)COCC(=O)O` the entry was “inactive”; with `CC(C)C[C@H](NC(=O)OCC1c2ccccc2-c2ccccc21)C(=O)O`, “inactive”.
For `O=c1[nH]c(=O)c2cn[nH]c2[nH]1`, the outcome was inactive.
Same read-out and setting: with `CCCCC(CC)COC(C)=O` (stereo not given) the entry was “inactive”; with `Nc1ccccc1[N+](=O)[O-]`, “inactive”.
As for `COC(=O)c1ccc(OC)cc1`, the result was inactive.
For the compound `CC(C=O)Cc1ccc(C(C)(C)C)cc1` (stereo not given), the outcome was inactive.
Still for that read-out and setting: with `CN(C)C(=O)Nc1ccc(Oc2ccc(Cl)cc2)cc1` the entry was “inactive”; with `C1CCOC1`, “inactive”; with `O=C1OC(=O)c2c(Cl)c(Cl)c(Cl)c(Cl)c21`, “inactive”.
For the compound `c1ccc2cc(Nc3ccc(Nc4ccc5ccccc5c4)cc3)ccc2c1`, the outcome was inactive.
Take `CC(C)CC(C)CC(O)CC(C)C` (stereo not given): the outcome was inactive.
The term AC50 denotes the midpoint of the concentration-response curve, whichever way the signal moves. As for `CCCC1O[C@@H]2C[C@H]3[C@@H]4CCC5=CC(=O)C=C[C@]5(C)[C@H]4[C@@H](O)C[C@]3(C)[C@]2(C(=O)CO)O1` (stereo not given in full), the AC50 was 100 µM (active).
For the compound `NC1CCCCC1N` (stereo not given), the outcome was inactive.
For `CCCCN(CCCC)C(=O)N(CCCC)CCCC`, the outcome was inactive.
Still for that read-out and setting: with `CCOCCOCCOCC` the entry was “inactive”; with `CCOC(=O)C(C#N)=C(c1ccccc1)c1ccccc1`, “inactive”.
For the compound `C=CCOC(=O)CCCCCC`, the result was inactive.
For `COc1ccccc1[N+](=O)[O-]`, the result was inactive.
Consider `CN(C)CCOc1ccc(/C(=C(/CCCl)c2ccccc2)c2ccccc2)cc1`, for which the result was inactive.
Take `C#CC(C)(O)CC(C)C` (stereo not given): the result was inactive.
As to `OCC(O)c1ccccc1` (stereo not given), the result was inactive.
Regarding `Cc1[nH]c(=O)c(C#N)cc1-c1ccncc1`, the result was inactive.
With `CCCCCCCCCCCCCCN(CCO)CCO`, the outcome was inactive.
